PPARg SRC-3 ag – promotes SRC-3 coactivator recruitment by human PPARgamma; P37231; biochemical PPARgamma/SRC-3 coactivator recruitment assay; activation, % at 8 µM; hit rate 0.26% among 200,000; in the data active = activation above about 23%
PPARg SRC-2 ag – promotes SRC-2 coactivator recruitment by human PPARgamma | P37231 | hit rate 0.34% among 200,000 | PPARgamma LBD-SRC-2 recruitment, biochemical | activation, % at 8 µM
TR-FRET SRC-2 ct – counter-screen for PPARgamma SRC-2 recruitment agonists: TR-FRET artefact; stronger effect = higher value; TR-FRET ratio at 8 µM; AID 1049; hit rate 0.4% among 200,000; in the data active = TR-FRET ratio above about 2000
SRC3 TRFRET art – TR-FRET artefact, counter-screen to PPARgamma/SRC-3 agonist assay; hit rate 0.39% among 99,000; AID 1048; TR-FRET ratio at 8 µM; PPARgamma/SRC-3 format; stronger effect = higher value; in the data active = TR-FRET ratio above about 2000
PPARg SRC-1 ag – agonists of human PPARgamma SRC-1 coactivator recruitment. P37231. PPARgamma-SRC-1 coactivator recruitment biochemical assay. activation, % at 8 µM. hit rate 0.41% among 200,000. AID 631; in the data active = activation above about 19%
SRC1 TRFRET art – counter-screen for PPARgamma SRC-1 recruitment agonists: TR-FRET artefact. AID 1051. hit rate 0.34% among 99,000. TR-FRET ratio at 8 µM. TR-FRET detection artefact counter-screen, emission ratio; stronger effect = higher value; in the data active = TR-FRET ratio above about 2300
PPARg SRC2 ag – confirmation of agonists of SRC-2 recruitment by human PPARgamma. hit rate 52% among 790. shares compounds with PPARg SRC-3 ag. biochemical SRC-2 recruitment by PPARgamma. activation, % at 8 µM
PPARg SRC1 ag – confirmation of agonists of SRC-1 recruitment by human PPARgamma | PPARgamma–SRC-1 coactivator recruitment biochemical assay | shares compounds with PPARg SRC-3 ag | activation, % at 8 µM | hit rate 43% among 790; in the data active = activation above about 20%
PPARg SRC3 ag – human PPARgamma SRC-3 recruitment agonism, confirmation; activation, % at 8 µM; hit rate 29% among 790; shares compounds with PPARg SRC-3 ag; AID 1301; biochemical PPARgamma-SRC-3 coactivator recruitment, agonist mode; in the data active = activation above about 24%
Hits are given with their value; n = inactive; x = no result given. Sampled rows, rich in hits. Any-hit rate of the full collection: about 0.84%. Rule as the data show it, unless noted: active = activation above about 22%; inactive = the rest.

SMILES	PPARg SRC-3 ag	PPARg SRC-2 ag	TR-FRET SRC-2 ct	SRC3 TRFRET art	PPARg SRC-1 ag	SRC1 TRFRET art	PPARg SRC2 ag	PPARg SRC1 ag	PPARg SRC3 ag
Cn1c(=O)cc(SCC(=O)NCCCN2CCOCC2)c2ccc(Cl)cc21	83.2	64.9	2615	x	59.9	x	46.9	30.7	32.2
Cc1[nH]c2ccccc2c1/C=C/c1cc[n+](C)cc1	n	n	n	x	24.6	x	n	n	n
CC(C)(C)c1ccc(C(=O)NC(=S)NNC(=O)c2cccs2)cc1	26	n	n	n	n	n	n	n	n
CCOC(=O)CN(c1cc([N+](=O)[O-])ccc1OC)S(C)(=O)=O	n	n	n	n	n	n	x	x	x
CCOC(=O)c1sc2nc3c(SCC(=O)O)cc(C(=O)c4ccccc4O)cn3c(=O)c2c1C	n	n	n	n	n	n	x	x	x
CCn1c(=S)[nH]c2scc(-c3cccs3)c2c1=O	39.1	49.4	2915	2804	52.1	3314	60.0	44.4	39.1
Cc1ccc(NC(=O)CSc2nc3ccccc3c3nc(CCc4c(C)n[nH]c4C)nn23)cc1F	n	n	n	x	25	x	n	n	n
CCOc1cc(/C=N\Nc2nc(Nc3ccccc3)nc(N3CCOCC3)n2)ccc1OC(=O)c1ccco1	n	n	n	n	n	n	x	x	x
CCOC(=O)c1c(NC(=O)C(C)Sc2cccc[n+]2[O-])sc2c1CCN(Cc1ccccc1)C2 (configuration not stated)	n	n	n	n	n	n	x	x	x
Cc1nc(SCC(=O)Nc2ccccc2)c2oc3ccccc3c2n1	n	n	n	x	n	x	x	x	x
O=C(CSc1ncnc2c1oc1ccccc12)NCC1CCCO1 (configuration not stated)	131.1	109.9	3902	x	94.6	x	x	x	x
O=c1c2c(-c3cccs3)csc2ncn1-c1ccccc1	n	n	n	x	n	x	x	x	x
COc1ccc(N2C(=O)C3[C@@H](C2=O)C2(Cl)C(Cl)=C(Cl)C3(Cl)C2(OC)OC)cc1 (some centres not stated)	n	n	n	n	n	n	x	x	x
Clc1cccc(-c2ccc(C=Nc3ccc(N4CCOCC4)cc3)o2)c1	n	26.4	2011	n	27.5	n	34.6	25.5	n
COc1ccc(-c2nn(CC(=O)Nc3ccc(Cl)c(Cl)c3)c(=O)c3ccccc23)cc1	n	n	2357	x	19	x	n	n	n
O=C(O)[C@H]1CCCC[C@H]1C(=O)Nc1ccc(Nc2ccccc2)cc1	n	27.4	n	x	n	x	n	n	n
N#CCCN1CCN(C(=S)c2ccc(-c3ccc(Cl)cc3)o2)CC1	n	n	n	x	23.6	x	31.1	27.7	n
c1csc(-c2cnc3ccccc3n2)c1	n	n	n	n	n	n	x	x	x
CCOC(=O)c1cc(-c2ccc(N)cc2)sc1N	n	28.0	n	x	n	x	n	n	n
Cc1ccc(-n2c(Cl)c(Cl)nc(Cl)c2=O)cc1	n	n	n	n	n	n	x	x	x
Clc1cccc(-c2ccc(C=Nc3ccc(N4CCOCC4)cc3)o2)c1Cl	n	27	2206	n	24	2633	36	29	n
O=C(CSC1=NCCS1)NC1CCCC1	n	n	n	x	n	x	x	x	x
CN(C)c1ccc(N=Cc2ccco2)cc1	74.2	85.1	2974	x	67.2	x	n	n	n
COc1ccc(/C=C/C(=O)c2ccccc2)cc1Cn1nnc2ccccc21	n	n	n	n	n	n	x	x	x
CCOc1ccc(CCNC(=O)COc2cc(=O)n(C)c3ccccc23)cc1OCC	n	n	n	n	n	n	x	x	x
SMILES	PPARg SRC-3 ag	PPARg SRC-2 ag	TR-FRET SRC-2 ct	SRC3 TRFRET art	PPARg SRC-1 ag	SRC1 TRFRET art	PPARg SRC2 ag	PPARg SRC1 ag	PPARg SRC3 ag
COc1cnn(-c2ccc(C)cc2)c(=O)c1SCc1ccccc1	n	n	n	x	n	x	x	x	x
CCn1c(=O)c(=O)[nH]c2cc(C(=O)Nc3ccc(S(=O)(=O)N4CCCC4)cc3)ccc21	26	n	n	x	n	x	n	n	n
Cc1ccccc1CN1CCSc2sccc2C1=O	n	n	n	n	n	n	x	x	x
Cc1sc(NC(=S)Nc2ccc(F)cc2)c(C(N)=O)c1C	n	n	n	n	25.2	n	26.5	n	n
CCCCSc1nnc(CNC(=O)C23CC4CC(CC(C4)C2)C3)n1Cc1ccccc1	n	n	n	n	n	n	x	x	x
COc1ccc(Cn2c(-c3ccc(C)cc3)c[n+]3ccccc23)cc1	n	n	n	n	n	n	x	x	x
O=C(Nc1cccnc1)c1sc(Nc2ccccc2F)nc1-c1ccccc1	30.5	48.1	3029	3407	50.1	3447	68.3	50.3	45.5
C=CCn1c(=S)[nH]c2scc(-c3ccc(C)o3)c2c1=O	24.3	n	2125	2146	24.8	2448	n	n	n
O=c1oc(-c2ccco2)nc2c1cnn2-c1ccccc1	n	n	n	x	20.4	x	n	n	n
O=C(O)Cc1cc(C(=O)Nc2ccc(Br)cc2)sc1-c1ccccc1	n	22	2211	2260	33	2611	n	n	n
S=C(c1ccc(-c2ccc(Cl)cc2)o1)N1CCCCC1	n	n	n	x	n	x	x	x	x
N#Cc1ccc(-c2ccc3c(c2)OCO3)nc1SCC(=O)OCc1ccccc1	46	n	1976	x	40	x	51	43	25
N=c1c(C(=O)NCC2CCCO2)cc2c(=O)n3ccccc3nc2n1Cc1cccnc1 (configuration not stated)	n	n	n	n	n	n	x	x	x
COc1ccc(NC(=O)c2sc(=S)[nH]c2N)cc1	28	n	n	x	n	x	n	n	n
Cn1c(O)c(C(C#N)=C2N=c3ccccc3=N2)c2ccccc21	n	n	n	x	22.3	x	n	n	n
CCCCSc1cnn(-c2ccccc2)c(=O)c1SCCCC	44.7	27.9	1992	x	23.6	x	39.7	23.6	25.6
C=CCc1c(C)nc2ccc(C(=O)OCC)cc2c1Cl	n	n	n	n	n	n	x	x	x
CCOC(=O)c1cc(Br)c(=O)n2ccccc12	32.5	39.0	2044	x	32.3	x	n	n	n
c1csc(Cc2nn3c(-c4n[nH]c5c4CCC5)nnc3s2)c1	n	n	n	x	20	x	x	x	x
Cc1cc(C)n(CC(=O)O)c(=O)c1[N+](=O)[O-]	n	n	n	n	n	n	x	x	x
c1ccc2oc(-c3ccc(Nc4nc(N5CCCC5)nc(N5CCOCC5)n4)cc3)nc2c1	n	n	n	n	n	n	x	x	x
CC1(NC(=O)NCc2ccccc2)CCS(=O)(=O)C1 (configuration not stated)	n	n	n	n	n	n	x	x	x
COc1ccccc1-c1nnc(SC2CCc3ccccc3NC2=O)s1 (configuration not stated)	41.7	69.0	2323	x	31.2	x	48.8	38.6	33.0
COc1ccccc1N1CCN(C2CCN(S(=O)(=O)c3ccc(NC(C)=O)cc3)CC2)CC1	n	n	n	n	n	n	x	x	x
O=C(O)C1=C[C@@H](c2csc3ccccc23)C[C@@H](OCc2ccc(CO)cc2)O1	n	n	n	n	n	n	x	x	x
CC(C)c1c(C#N)c(N)nc(SCC(=O)c2cc3ccccc3oc2=O)c1C#N	n	n	n	n	n	n	x	x	x
Cc1ccccc1NC(C)C(=O)N/N=C/c1ccccc1OCc1cccc(Br)c1 (configuration not stated)	n	n	n	x	n	x	x	x	x

Source: PubChem (The Scripps Research Institute Molecular Screening Center)
